Compound activity from PubChem.
MITF primary: blocks human microphthalmia-associated transcription factor | inhibition, % at 2.6 µM | AlphaScreen MITF homodimerization, bead proximity signal | AID 1259374 | 650,000 compounds, 0.91% hits; in the data active = inhibition above about 50%;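 also: 0% = vehicle wells with protein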
Target sequence (O75030 whole entry, looked up): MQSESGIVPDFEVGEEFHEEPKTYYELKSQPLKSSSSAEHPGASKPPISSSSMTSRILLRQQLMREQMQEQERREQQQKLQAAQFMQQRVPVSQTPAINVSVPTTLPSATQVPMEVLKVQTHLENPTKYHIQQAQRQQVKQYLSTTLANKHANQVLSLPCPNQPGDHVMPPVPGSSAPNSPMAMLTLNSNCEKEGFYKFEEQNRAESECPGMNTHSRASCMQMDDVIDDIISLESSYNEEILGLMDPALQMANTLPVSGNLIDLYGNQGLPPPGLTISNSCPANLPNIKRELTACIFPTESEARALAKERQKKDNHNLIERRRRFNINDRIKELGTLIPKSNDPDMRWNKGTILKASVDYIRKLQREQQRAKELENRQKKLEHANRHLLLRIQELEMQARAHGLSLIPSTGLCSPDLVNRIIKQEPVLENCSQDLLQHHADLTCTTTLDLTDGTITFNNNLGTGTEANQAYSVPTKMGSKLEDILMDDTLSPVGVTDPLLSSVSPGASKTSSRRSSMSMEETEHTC
GPR151 ag: human GPR151 activation; Q8TDV0; PathHunter beta-arrestin GPR151 cells, luminescence; activation, % at 11.2 µM; 650,000 compounds, 1% hits; in the data active = activation above about 4.9%;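 also: 0% = median of compound wells and 100% = cells with positive control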
TEAD-YAP block: TEAD-YAP interaction inhibition | HEK-TIYL cells, TEAD-Gal4/YAP UAS-luciferase luminescence | inhibition, % at 9.12 µM | 640,000 compounds, 1.4% hits | AID 1259422; in the data active = inhibition above about 32%;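 also: 0% = median of test compound wells and 100% = reference inhibitor wells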
FBW7 activator: human FBW7 E3 ligase activation, primary screen; Q969H0; AlphaScreen FBW7–phospho-cyclin E peptide binding, activator screen; normalized activity (activation), % at 26.1 µM; 650,000 compounds, 0.13% hits; AID 1259310; in the data active = normalized activity above about 1.9%;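 also: purified mutant Fbw7 with reduced substrate affinity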
GPR151 conf act: human GPR151 activation, confirmation screen. shares compounds with GPR151 ag. GPR151 PathHunter beta-arrestin cells, luminescence, 90 min; % of EA-reagent control over plate median. activation, % at 11.2 µM. 6,700 tested, under 10 active;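 active = mean percent activation across replicates above the confirmation screen cutoff of 4.91%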
GPR119 counter: activates human GPR119 in a GPR151 counter-screen; shares compounds with GPR151 ag; GPR119 PathHunter beta-arrestin cells, luminescence, 90 min; 0 = compound-well median, 100 = enzyme-acceptor control; activation, % at 11.2 µM; 6,700 compounds, 0.3% hits;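 active = mean percent activation in the counterscreen above 29.09%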;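 also: counterscreen on off-target GPR119 to flag nonselective hits from the GPR151 activator screen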
* = called active by the depositor; · = not tested or not shown; ! = a repeat was not active. Most compounds without a hit are left out; they make up all but 3.5% or so of the library.

SMILES	MITF primary	GPR151 ag	TEAD-YAP block	FBW7 activator	GPR151 conf act	GPR119 counter
Cc1ccccc1C(=O)Nc1ccc(S(=O)(=O)N2CCN(C)CC2)cc1	-5.8	6.7*	2.8	-0.1	0.1	6.9
COC(=O)Cn1cnc2c1c(=O)[nH]c(=O)n2C	6.5	-1.1	3.4	-0.1	·	·
CCOC(=O)c1ccc(SCC2CCCO2)c([N+](=O)[O-])c1 (stereo unspecified)	4.3	1.6	-61.7	-0.2	·	·
O=C(O)CCC/C=C\C[C@@H]1[C@@H](/C=C/[C@@H](O)COc2cccc(C(F)(F)F)c2)[C@H](O)C[C@@H]1O	-4.7	3.9	·	·	·	·
COCCNC(=O)c1nn(C)c2c1CSc1ccccc1-2	1.7	6.7*	-30.5	-0.1	-0.9	-9.4
COc1ccc(O)c(/C=N/NC(=O)CCC(=O)Nc2cccc(C)c2)c1	30.4	8.7*	22.5	-0.1	0.2	5.8
CCOC(=O)COc1cc(C)cc2oc(=O)cc(-c3ccccc3)c12	15.2	5.2*	6.6	0.0	-1.0	-12.8
Cc1[nH]c2ccccc2c1C(=O)CSc1nc(N)cc(=O)[nH]1	5.8	5.8*	9.6	0.0	0.0	7.1
Cc1nn(Cc2ccccc2)c(=S)[nH]c1=O	4.4	0.3	-8.7	-0.1	·	·
CC1CCN(S(=O)(=O)c2cccc(C(=O)Nc3ccccc3C(=O)Nc3ccccc3)c2)CC1	-13.0	-1.4	-1.0	0.1	·	·
COc1ccc(OC)c(NC(=O)c2nn(-c3ccc(OC)cc3OC)c(=O)c3ccccc23)c1	14.2	8.7*	10.2	0.0	-0.7	-1.4
O=C(O)COc1ccc(N2C(=O)c3ccc(-c4nc5ccccc5c(=O)o4)cc3C2=O)cc1	-1.8	7.2*	0.0	0.1	-0.4	-3.3
COc1ccccc1CN1CCN(S(C)(=O)=O)CC1	-4.1	1.1	2.6	0.7	·	·
O=C(NCCN1CCN(S(=O)(=O)c2ccccc2)CC1)C(=O)NCc1ccco1	-2.5	5.7*	5.0	0.3	0.3	-8.1
Nc1c(C(=O)NC2CCCc3ccccc32)nnn1-c1cccc(C(F)(F)F)c1 (stereo unspecified)	-4.6	-2.3	-4.8	-0.1	·	·
CCc1[nH]n2c(=O)cc(COC)nc2c1-c1ccc(F)cc1	-4.1	0.2	-4.3	0.2	·	·
C/C(CC(=O)Nc1ccc2c(c1)OCCO2)=N\NC(=O)C(c1ccccc1)c1ccccc1	11.3	5.1*	6.1	0.1	-0.1	-4.9
O=C(c1ccc(Cl)cc1)c1cc(NC(=O)c2cc(Br)cc(Br)c2O)ccc1Oc1ccc(Cl)cc1	-11.7	9.6*	0.8	0.1	0.7	-4.2
CN1CCC(NCc2ccccc2C(F)(F)F)CC1	-5.2	-0.2	3.8	0.2	·	·
COc1ccc(C2CC(C(F)(F)F)n3nc(C(=O)Nc4cccc(O)c4)cc3N2)cc1 (stereo unspecified)	14.3	5.8*	1.9	0.1	0.3	11.8
COc1ccc(-n2nc(C(=O)N3CCN(c4ccccn4)CC3)c3ccccc3c2=O)c(OC)c1	4.5	1.2	5.7	-0.2	·	·
O=C(NCc1ccccc1)c1ccc2nc(-c3ccc(C(=O)NC4CC4)cc3)sc2c1	18.1	-0.4	-3.0	0.1	·	·
Oc1ccc(-c2cnn3c(NCc4ccc(F)cc4)ccnc23)cc1	5.8	6.5*	-25.9	-0.1	0.7	1.6
COc1ccc2c(CNCC3CCCO3)c(C(=O)O)n(Cc3ccc(F)cc3)c2c1 (stereo unspecified)	17.7	3.0	1.2	0.6	·	·
O=C1NCC2=C1C(c1ccccc1)Nc1ccccc1N2 (stereo unspecified)	-0.5	0.5	-0.8	0.0	·	·
SMILES	MITF primary	GPR151 ag	TEAD-YAP block	FBW7 activator	GPR151 conf act	GPR119 counter
CCC(CC)NC(=O)c1ccc(C)c([N+](=O)[O-])c1	1.1	5.2*	-1.2	0.0	0.6	0.3
O=c1ccn([C@@H]2O[C@H](COP(=O)(O)OP(=O)(O)O)[C@@H](O)[C@H]2O)c(=O)[nH]1	19.1	5.1*	0.1	0.1	-0.6	-1.9
O=C(Nc1ccc(Br)cn1)c1ccc(C2CCCCC2)cc1	14.8	1.5	10.5	0.6	·	·
Cc1cc(N/N=C/c2cccc([N+](=O)[O-])c2)nc(-c2ccccc2)n1	-8.2	5.0*	-0.8	0.1	-0.2	6.6
COc1ccc(OC)c(C2=NNC(=NCc3ccc4c(c3)OCO4)SC2)c1	-3.9	5.6*	-5.4	-0.1	1.4	10.1
CCn1c2ccccc2c2cc(/C=N/n3cn[nH]c3=S)ccc21	8.4	5.0*	21.8	0.2	-1.1	-8.3
CC(C)C(=O)Nc1nnc(-c2ccncc2)s1	-2.1	0.5	4.6	-0.5	·	·
CCOc1cccc2c1OC(c1cc(OC)c(OC)c(OC)c1)N1N=C(c3cccnc3)CC21 (stereo unspecified)	0.3	0.2	-27.9	0.2	·	·
CC1=C(C(=O)Nc2ccc(C)cc2C)C(c2cccc(Cl)c2)NC(=O)N1 (stereo unspecified)	4.9	1.0	9.3	-0.1	·	·
COc1cccc(/C=N/NC(=O)CNc2cccc(Cl)c2)c1O	12.2	7.2*	16.6	-0.1	-0.7	-12.6
CN1CCN(c2ccccc2NC(=O)Cc2ccc(Cl)cc2)CC1	-0.5	6.1*	-8.6	0.0	-0.3	1.5
CCOC(=O)CSc1nnc(-c2cccc(NC(=O)c3ccccc3Cl)c2)n1C	6.3	5.3*	-0.3	0.0	0.7	0.9
O=S(=O)(CCc1ccccc1)NCC1(c2cccs2)CCCC1	-2.7	5.2*	1.9	0.1	0.0	0.3
O=[N+]([O-])c1ccc(S(=O)(=O)N2CCN(Cc3ccccc3)CC2)cc1	45.1	0.7	3.0	0.1	·	·
CCCCc1nnc2sc(NC(=O)c3ccc(F)cc3)nn12	-10.6	5.6*	0.9	0.1	0.2	-6.5
Cc1ccc2nc(-c3ccc(NC(=O)c4cc(I)ccc4Br)cc3)oc2c1	7.3	-0.8	-28.7	-0.2	·	·
COc1cc(S(=O)(=O)N2CCN(c3ccc(C)c(C)c3)CC2)ccc1F	-0.8	5.9*	-2.9	0.0	2.3	3.5
Cc1ccc(C)c(NC(=O)C2CC3CCCN3C23C(=O)N(C)c2ccccc23)c1 (stereo unspecified)	12.6	2.0	5.4	-0.1	·	·
COC(=O)C1=CN(c2ccc(F)c(F)c2)C=C(C(=O)OC)C1c1cccs1	4.1	4.0	-4.2	1.0	·	·
Cc1cc(C)n(CC(C)N2CCC(n3nccc3NC(=O)CCCc3ccccc3)CC2)n1 (stereo unspecified)	10.8	7.2*	1.4	0.0	0.8	-15.3
COc1ccc(Cl)cc1C(=O)Nc1ccc(N2CCCCS2(=O)=O)cc1	-6.4	9.0*	-8.5	-0.2	0.3	4.3
CC1=NN(c2ccc(S(N)(=O)=O)cc2)C(=O)/C1=C\c1ccc(-c2ccccc2C(=O)O)o1	-3.4	0.4	-2.5	-0.4	·	·
c1ccc(-n2ncc3c(Nc4cccc5ccccc45)ncnc32)cc1	16.1	5.7*	-2.2	0.0	-0.6	-8.1
c1cncc(-c2noc(CCC3CCCC3)n2)c1	-11.6	7.7*	-5.0	-0.1	0.6	2.6
O=C(/C=C/c1cccc([N+](=O)[O-])c1)/C=C/c1ccco1	6.8	0.7	-0.8	-0.2	·	·
Cn1c2c(c(=O)n(C)c1=O)C(c1ccc(N3CCOCC3)cc1)C1=C(CCCC1=O)N2 (stereo unspecified)	15.1	-0.7	4.8	0.0	·	·
